Structures can show the parent of a compound that is named as a salt.
Legend:
Settings in all cases: compound concentration in added solution (µM; 5 µl added to 20 µl cells): 10; 18 h
A431 [1] = test: LBPA endosome anti-LBPA integrated intensity (sum per cell), Z-score; higher = more LBPA staining
Summary of the method: (§1)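 The data are Z-scores, normalised in AcuityXpress, of integrated LBPA or filipin intensity in each cell, either whole-cell or restricted to LBPA endosomes. HeLa MZ or A431 cells, 3,500 per well in 20 µl, were seeded onto 5 µl of 10 µM compound solution in duplicate 384-well plates and incubated 18 h. Fixed cells were stained and imaged, with intensities extracted by MetaXpress segmentation.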

HeLa MZ [2] = test: as above
Summary of the method: as §1

A431 [3] = test: whole-cell filipin (free cholesterol) integrated intensity, Z-score; higher = more cholesterol staining
Summary of the method: as §1

HeLa MZ [4] = test: as above
Summary of the method: as §1

A431 [5] = test: filipin (cholesterol) integrated intensity within LBPA endosomes, Z-score; higher = more cholesterol in LBPA endosomes
Summary of the method: as §1

HeLa MZ [6] = test: as above
Summary of the method: as §1

SMILES	LBPA endosome anti-LBPA integrated intensity (z-score) (A431 [1])	LBPA endosome anti-LBPA integrated intensity (z-score) (HeLa MZ [2])	whole-cell filipin (z-score) (A431 [3])	whole-cell filipin (z-score) (HeLa MZ [4])	filipin (z-score) (A431 [5])	filipin (z-score) (HeLa MZ [6])
CC(=O)c1ccc2c(c1)N(CCCN1CCC(CCO)CC1)c1ccccc1S2 [Piperacetazine]	4.58	1.54	2.51	1.35	3.1	3.21
OCCN1C[C@H](O)[C@@H](O)[C@H](O)[C@H]1CO [Miglitol]	-0.534	-0.285	-0.628	-0.643	-0.487	-0.578
Cc1cc(C(=O)NNCc2ccccc2)no1 [Isocarboxazid]	-0.549	-1.31	-0.396	-0.63	-0.553	-0.513
CN(C)C/C=C(/c1ccc(Br)cc1)c1cccnc1 [Zimelidine dihydrochloride monohydrate]	-0.281	0.0916	-0.265	-0.387	0.179	0.387
CCCC(C(=O)OCCN(CC)CC)(c1ccccc1)c1ccccc1 [Proadifen hydrochloride]	2.78	2.82	2.1	-0.192	2.21	1.12
CC[C@]12CCCN3CCc4c(n(c5ccccc45)C(=O)C1)[C@@H]32 [Eburnamonine (-)]	-0.525	-1.3	-0.836	-2.15	-0.422	-0.458
CC1=C(C(=O)O)N2C(=O)[C@@H](NC(=O)[C@H](N)c3ccccc3)[C@H]2SC1 [Cephalexin monohydrate]	-0.543	-0.797	-0.64	-0.482	-0.499	-0.511
CN1CCN(C(c2ccccc2)c2ccccc2)CC1 [Cyclizine hydrochloride]	-0.35	0.424	-0.0386	-0.181	-0.285	0.0272
CCOC(=O)O[C@]1(C(=O)COC(=O)CC)CC[C@H]2[C@@H]3CCC4=CC(=O)C=C[C@]4(C)[C@H]3[C@@H](O)C[C@@]21C [Prednicarbate]	-0.408	-0.375	0.46	0.0462	-0.282	-0.201
Nc1ccc(C(=O)O)c(O)c1 [4-aminosalicylic acid]	-0.488	-0.439	-0.159	-0.434	-0.444	-0.569
C[C@]12CC[C@@H]3c4ccc(O)cc4CC[C@H]3[C@@H]1C[C@@H](O)[C@@H]2O [Estriol]	-0.219	0.135	-0.24	-0.552	-0.367	-0.397
CNCCC(Oc1ccc(C(F)(F)F)cc1)c1ccccc1 (stereo unspecified) [Fluoxetine hydrochloride]	2.5	0.902	0.302	-0.115	2.19	1.62
CCCc1cc(=O)[nH]c(=S)[nH]1 [Propylthiouracil]	-0.571	-0.555	-0.7	-0.496	-0.538	-0.457
CCn1cc(C(=O)O)c(=O)c2cnc(N3CCNCC3)nc21 [Pipemidic acid]	-0.522	0.188	-0.242	0.338	-0.361	-0.281
CC(C)(C)NCC(O)c1cc(O)cc(O)c1 (stereo unspecified) [Terbutaline hemisulfate]	-0.651	-1.35	-0.395	-0.481	-0.593	-0.644
CN1CCN2c3ccccc3Cc3ccccc3C2C1 (stereo unspecified) [Mianserine hydrochloride]	1.6	1.07	1.17	0.96	1.16	1.54
CCCOc1ccc(C(=O)OCCN(CC)CC)cc1N [Proparacaine hydrochloride]	-0.432	0.26	-0.369	-0.271	-0.454	-0.0385
CN1C(C(=O)Nc2ccccn2)=C(O)c2ccccc2S1(=O)=O [Piroxicam]	-0.541	-0.331	-0.896	-1.08	-0.561	-0.694
COC(=O)[C@H]1[C@H]2C[C@@H]3c4[nH]c5cc(OC)ccc5c4CCN3C[C@H]2C[C@@H](OC(=O)c2cc(OC)c(OC)c(OC)c2)[C@@H]1OC [Reserpine]	3.11	2.24	2.19	1.75	2.34	1.96
Nc1ccc(O)c(C(=O)O)c1 [Mesalamine]	-0.0986	0.304	0.385	0.263	-0.341	-0.247
CN1CCCN=C1/C=C/c1cccs1 [Pyrantel tartrate]	-0.533	-0.181	-0.934	-1.12	-0.565	-0.677
CN(C)CC/C=C1\c2ccccc2CSc2ccccc21 [Dosulepin hydrochloride]	1.61	0.828	1.17	0.164	1.82	0.976
Fc1ccc(C(c2ccc(F)cc2)N2CCN(C/C=C/c3ccccc3)CC2)cc1 [Flunarizine dihydrochloride]	0.53	-0.311	0.301	-0.958	0.627	0.163
CCc1oc2ccccc2c1C(=O)c1cc(Br)c(O)c(Br)c1 [Benzbromarone]	-0.388	-0.283	-0.536	-0.296	-0.47	-0.42
O=C1CC2(CCCC2)CC(=O)N1CCCCN1CCN(c2ncccn2)CC1 [Buspirone hydrochloride]	-0.302	-0.586	0.536	0.427	-0.00788	0.293
CC(O)(P(=O)(O)O)P(=O)(O)O [Etidronic acid, disodium salt]	-0.428	-0.376	-0.14	-0.368	-0.461	-0.4

SMILES	LBPA endosome anti-LBPA integrated intensity (z-score) (A431 [1])	LBPA endosome anti-LBPA integrated intensity (z-score) (HeLa MZ [2])	whole-cell filipin (z-score) (A431 [3])	whole-cell filipin (z-score) (HeLa MZ [4])	filipin (z-score) (A431 [5])	filipin (z-score) (HeLa MZ [6])
C=C1c2c(Cl)ccc(O)c2C(=O)C2=C(O)[C@]3(O)C(=O)C(C(N)=O)=C(O)[C@@H](N(C)C)[C@@H]3[C@@H](O)[C@H]12.O=C(O)c1cc(S(=O)(=O)O)ccc1O [Meclocycline sulfosalicylate]	-0.505	-0.19	-0.811	-1.34	-0.554	-0.823
COC(=O)C1=C(C#N)NC(C)=C(C(=O)OC(C)C)C1c1cccc([N+](=O)[O-])c1 (stereo unspecified) [Nilvadipine]	-0.407	-0.929	0.11	0.875	-0.268	-0.158
CCN[C@H]1CN(CCCOC)S(=O)(=O)c2sc(S(N)(=O)=O)cc21 [Brinzolamide]	-0.542	-0.00126	-0.549	-0.378	-0.517	-0.377
CCN(Cc1ccncc1)C(=O)C(CO)c1ccccc1 (stereo unspecified) [Tropicamide]	-0.503	-0.535	-0.78	-0.974	-0.52	-0.592
CC(=O)Nc1c(I)c(C(=O)N[C@H]2C(O)O[C@H](CO)[C@@H](O)[C@@H]2O)c(I)c(N(C)C(C)=O)c1I (stereo partly specified) [Metrizamide]	-0.495	-0.295	-0.527	-0.9	-0.561	-0.597
CC(=O)NC[C@H]1CN(c2ccc(N3CCOCC3)c(F)c2)C(=O)O1 [Linezolid]	-0.619	-0.712	-0.597	-0.713	-0.583	-0.674
c1cnc(N2CCN(Cc3ccc4c(c3)OCO4)CC2)nc1 [Piribedil hydrochloride]	0.161	1.95	0.544	1.93	-0.00283	1.55
CC(C)NCC(O)c1cc(O)cc(O)c1 (stereo unspecified) [Metaproterenol sulfate, orciprenaline sulfate]	-0.366	-0.417	-0.271	-0.375	-0.531	-0.465
CCCCC[C@H](O)/C=C/[C@H]1[C@H](O)CC(=O)[C@@H]1CCCCCCC(=O)O [Alprostadil]	-0.322	-0.486	0.113	-0.324	-0.323	-0.34
OCc1cc(C(O)CNCCCCCCOCCCCc2ccccc2)ccc1O (stereo unspecified) [Salmeterol]	2.65	2.85	3.59	2.48	1.61	2.18
CC(=O)[C@H]1CC[C@H]2[C@@H]3C[C@H](C)C4=CC(=O)CC[C@]4(C)[C@H]3[C@@H](O)C[C@]12C [Medrysone]	1.76	1	0.12	0.163	0.432	0.0722
CN1CC2c3ccccc3Oc3ccc(Cl)cc3C2C1 (stereo unspecified) [Asenapine maleate]	2.13	2	0.865	-0.413	1.3	0.927
Cc1cc(N)c2ccccc2[n+]1CCCCCCCCCC[n+]1c(C)cc(N)c2ccccc21 [Dequalinium dichloride]	-0.351	0.0986	-0.943	1.23	-0.599	-0.485
O=C1OCCN1/N=C/c1ccc([N+](=O)[O-])o1 [Furazolidone]	-0.473	-0.0304	-0.00282	0.522	-0.483	-0.65
CSc1ccc2c(c1)N(CCC1CCCCN1C)c1ccccc1S2 (stereo unspecified) [Thioridazine hydrochloride]	1.04	0.375	-0.796	-0.81	1.25	1.45
CC1(C)O[C@@H]2C[C@H]3[C@@H]4C[C@H](F)C5=CC(=O)CC[C@]5(C)[C@H]4[C@@H](O)C[C@]3(C)[C@]2(C(=O)CO)O1 [Flurandrenolide]	-0.226	-0.763	-0.173	0.429	-0.236	-0.297
CC(C(=O)O)c1ccc(C(=O)c2ccccc2)s1 (stereo unspecified) [Tiaprofenic acid]	-0.52	-0.291	-0.49	0.105	-0.443	-0.426
CCN(CC)Cc1cc(Nc2ccnc3cc(Cl)ccc23)ccc1O [Amodiaquin dihydrochloride dihydrate]	2.13	2.23	0.894	-0.209	1.78	1.72
C#C[C@]1(OC(C)=O)CC[C@H]2[C@@H]3CCC4=CC(=NO)CC[C@@H]4[C@H]3CC[C@@]21CC (mixture of isomers) [Norgestimate]	-0.26	1.65	0.197	0.173	-0.31	0.087
C[C@@H](O)[C@H]1C(=O)N2C(C(=O)O)=C(SCCNC=N)C[C@H]12 [Imipenem]	-0.41	0.231	-0.414	0.00347	-0.461	-0.385
OC(Cn1cncn1)(Cn1cncn1)c1ccc(F)cc1F [Fluconazole]	-0.239	0.69	-0.0365	0.704	-0.366	-0.348
O=C(O)CCNC(=O)c1ccc(/N=N/c2ccc(O)c(C(=O)O)c2)cc1 [Balsalazide Sodium]	-0.394	-0.755	-0.213	0.475	-0.386	-0.346
CC(=C(CCO)SSCC1CCCO1)N(C=O)Cc1cnc(C)nc1N (stereo in doubt) [Fursultiamine Hydrochloride]	-0.412	-0.276	-0.00261	0.173	-0.513	-0.472
Cn1c(=O)c2nc[nH]c2n(C)c1=O [Theophylline monohydrate]	-0.668	-1.36	-0.516	-0.207	-0.57	-0.492
N[C@@H]1CONC1=O [D-cycloserine]	-0.278	-0.4	-0.132	-0.322	-0.405	-0.523
